# Data as given in ChEMBL document CHEMBL1961873, “Compounds: GSK PKIS; Assays: Nanosyn kinase panel” (2012).
# How the values were obtained:
# [1] = target: T1, Inhibitor of nuclear factor kappa-B kinase subunit epsilon (Homo sapiens) (UniProt Q14164); conditions: at 1 µM;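 further: reported values are averaged percent inhibition figures against human IKKε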
# T1 sequence (whole entry): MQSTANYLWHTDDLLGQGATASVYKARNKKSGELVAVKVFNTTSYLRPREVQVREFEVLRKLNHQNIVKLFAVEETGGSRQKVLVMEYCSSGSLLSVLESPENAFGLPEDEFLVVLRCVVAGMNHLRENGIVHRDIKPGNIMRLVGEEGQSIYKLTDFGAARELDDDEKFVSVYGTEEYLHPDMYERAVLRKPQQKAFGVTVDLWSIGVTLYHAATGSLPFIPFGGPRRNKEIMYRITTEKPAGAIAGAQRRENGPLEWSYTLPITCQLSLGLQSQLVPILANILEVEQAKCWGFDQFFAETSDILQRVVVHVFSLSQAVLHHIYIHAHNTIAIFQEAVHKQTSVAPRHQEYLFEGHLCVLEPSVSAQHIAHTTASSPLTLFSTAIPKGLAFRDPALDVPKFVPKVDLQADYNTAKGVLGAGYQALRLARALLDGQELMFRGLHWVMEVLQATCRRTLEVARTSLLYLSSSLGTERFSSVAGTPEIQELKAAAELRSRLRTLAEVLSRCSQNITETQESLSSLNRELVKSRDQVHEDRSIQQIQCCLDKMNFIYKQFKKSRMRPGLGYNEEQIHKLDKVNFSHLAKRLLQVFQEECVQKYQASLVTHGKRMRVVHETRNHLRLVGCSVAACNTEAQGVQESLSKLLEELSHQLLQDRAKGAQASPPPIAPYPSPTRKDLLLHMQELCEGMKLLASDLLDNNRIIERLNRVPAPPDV
# [2] = target: T2, Serine/threonine-protein kinase Nek1 (Homo sapiens) (UniProt Q96PY6); conditions: at 0.1 µM
# T2 sequence (whole entry): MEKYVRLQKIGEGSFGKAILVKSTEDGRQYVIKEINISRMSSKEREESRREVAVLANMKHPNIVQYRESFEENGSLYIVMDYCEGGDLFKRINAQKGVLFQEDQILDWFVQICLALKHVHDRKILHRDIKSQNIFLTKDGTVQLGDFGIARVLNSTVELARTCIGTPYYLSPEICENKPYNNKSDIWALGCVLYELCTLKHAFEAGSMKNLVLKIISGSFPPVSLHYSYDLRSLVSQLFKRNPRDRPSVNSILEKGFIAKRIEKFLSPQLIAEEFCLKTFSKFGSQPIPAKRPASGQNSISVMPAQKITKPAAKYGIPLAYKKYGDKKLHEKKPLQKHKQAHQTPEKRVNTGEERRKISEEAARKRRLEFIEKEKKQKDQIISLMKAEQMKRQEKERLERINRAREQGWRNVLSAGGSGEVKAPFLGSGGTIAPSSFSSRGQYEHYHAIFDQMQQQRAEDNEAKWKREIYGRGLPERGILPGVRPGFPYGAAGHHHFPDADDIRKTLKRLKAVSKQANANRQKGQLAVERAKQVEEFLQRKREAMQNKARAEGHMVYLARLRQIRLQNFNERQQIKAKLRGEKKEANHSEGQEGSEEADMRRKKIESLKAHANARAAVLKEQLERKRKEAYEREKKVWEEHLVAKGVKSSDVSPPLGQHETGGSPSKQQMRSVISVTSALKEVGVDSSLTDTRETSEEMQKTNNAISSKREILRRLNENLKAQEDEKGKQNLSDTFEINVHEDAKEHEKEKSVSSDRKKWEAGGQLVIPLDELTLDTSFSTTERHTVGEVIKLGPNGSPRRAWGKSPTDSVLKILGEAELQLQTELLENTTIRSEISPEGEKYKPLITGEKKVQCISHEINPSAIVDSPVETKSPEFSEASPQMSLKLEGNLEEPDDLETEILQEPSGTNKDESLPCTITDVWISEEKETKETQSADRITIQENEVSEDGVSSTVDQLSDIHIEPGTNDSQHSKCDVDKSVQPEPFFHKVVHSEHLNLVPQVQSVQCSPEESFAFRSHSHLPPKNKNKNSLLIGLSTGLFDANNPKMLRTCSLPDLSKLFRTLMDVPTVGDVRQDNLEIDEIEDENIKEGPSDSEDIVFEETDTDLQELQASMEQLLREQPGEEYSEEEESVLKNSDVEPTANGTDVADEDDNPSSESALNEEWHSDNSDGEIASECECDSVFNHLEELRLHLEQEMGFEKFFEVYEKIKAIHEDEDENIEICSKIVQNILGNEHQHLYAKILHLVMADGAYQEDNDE
# [3] = target: T2, Serine/threonine-protein kinase Nek1 (Homo sapiens); conditions: at 1 µM
# [4] = target: T3, Serine/threonine-protein kinase Nek2 (Homo sapiens) (UniProt P51955); conditions: at 0.1 µM
# T3 sequence (whole entry): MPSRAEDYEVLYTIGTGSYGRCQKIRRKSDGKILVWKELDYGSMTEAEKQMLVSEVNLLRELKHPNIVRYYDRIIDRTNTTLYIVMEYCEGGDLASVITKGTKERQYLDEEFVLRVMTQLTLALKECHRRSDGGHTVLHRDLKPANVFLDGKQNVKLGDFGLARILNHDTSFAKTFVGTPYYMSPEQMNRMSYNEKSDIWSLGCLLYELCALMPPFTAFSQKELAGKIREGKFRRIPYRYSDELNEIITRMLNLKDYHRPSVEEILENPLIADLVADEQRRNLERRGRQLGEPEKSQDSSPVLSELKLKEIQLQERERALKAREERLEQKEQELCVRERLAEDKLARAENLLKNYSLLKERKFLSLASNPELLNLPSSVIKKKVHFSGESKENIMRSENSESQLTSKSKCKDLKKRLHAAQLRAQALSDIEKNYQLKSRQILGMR
# [5] = target: T3, Serine/threonine-protein kinase Nek2 (Homo sapiens); conditions: at 1 µM
# [6] = target: Serine/threonine-protein kinase Nek6 (Homo sapiens) (UniProt Q9HC98); conditions: at 0.1 µM
# Serine/threonine-protein kinase Nek6 (Homo sapiens), sequence (Q9HC98 whole entry): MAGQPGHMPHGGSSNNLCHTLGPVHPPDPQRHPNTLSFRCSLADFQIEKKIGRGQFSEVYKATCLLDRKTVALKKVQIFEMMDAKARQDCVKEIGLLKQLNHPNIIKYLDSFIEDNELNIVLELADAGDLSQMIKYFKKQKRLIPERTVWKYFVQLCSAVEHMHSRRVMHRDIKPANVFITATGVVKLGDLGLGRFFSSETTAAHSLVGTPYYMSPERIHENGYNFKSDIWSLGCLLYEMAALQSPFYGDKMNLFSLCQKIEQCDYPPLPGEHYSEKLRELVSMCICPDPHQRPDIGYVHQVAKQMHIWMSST
# [7] = target: Serine/threonine-protein kinase Nek6 (Homo sapiens) (UniProt Q9HC98); conditions: at 1 µM
# [8] = target: Serine/threonine-protein kinase Nek7 (Homo sapiens) (UniProt Q8TDX7); conditions: at 0.1 µM
# Serine/threonine-protein kinase Nek7 (Homo sapiens), sequence (Q8TDX7 whole entry, looked up): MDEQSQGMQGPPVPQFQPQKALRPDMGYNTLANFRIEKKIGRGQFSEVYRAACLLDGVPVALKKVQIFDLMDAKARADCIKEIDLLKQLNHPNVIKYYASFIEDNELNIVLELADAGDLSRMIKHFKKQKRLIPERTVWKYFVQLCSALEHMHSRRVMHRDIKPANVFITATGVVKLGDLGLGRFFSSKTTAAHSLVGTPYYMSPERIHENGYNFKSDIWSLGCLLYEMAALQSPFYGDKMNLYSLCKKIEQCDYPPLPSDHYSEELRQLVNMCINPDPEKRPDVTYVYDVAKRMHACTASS
# [9] = target: Serine/threonine-protein kinase Nek7 (Homo sapiens) (UniProt Q8TDX7); conditions: at 1 µM
# [10] = target: T4, Serine/threonine-protein kinase Nek9 (Homo sapiens) (UniProt Q8TD19); conditions: at 0.1 µM
# T4 sequence (whole entry): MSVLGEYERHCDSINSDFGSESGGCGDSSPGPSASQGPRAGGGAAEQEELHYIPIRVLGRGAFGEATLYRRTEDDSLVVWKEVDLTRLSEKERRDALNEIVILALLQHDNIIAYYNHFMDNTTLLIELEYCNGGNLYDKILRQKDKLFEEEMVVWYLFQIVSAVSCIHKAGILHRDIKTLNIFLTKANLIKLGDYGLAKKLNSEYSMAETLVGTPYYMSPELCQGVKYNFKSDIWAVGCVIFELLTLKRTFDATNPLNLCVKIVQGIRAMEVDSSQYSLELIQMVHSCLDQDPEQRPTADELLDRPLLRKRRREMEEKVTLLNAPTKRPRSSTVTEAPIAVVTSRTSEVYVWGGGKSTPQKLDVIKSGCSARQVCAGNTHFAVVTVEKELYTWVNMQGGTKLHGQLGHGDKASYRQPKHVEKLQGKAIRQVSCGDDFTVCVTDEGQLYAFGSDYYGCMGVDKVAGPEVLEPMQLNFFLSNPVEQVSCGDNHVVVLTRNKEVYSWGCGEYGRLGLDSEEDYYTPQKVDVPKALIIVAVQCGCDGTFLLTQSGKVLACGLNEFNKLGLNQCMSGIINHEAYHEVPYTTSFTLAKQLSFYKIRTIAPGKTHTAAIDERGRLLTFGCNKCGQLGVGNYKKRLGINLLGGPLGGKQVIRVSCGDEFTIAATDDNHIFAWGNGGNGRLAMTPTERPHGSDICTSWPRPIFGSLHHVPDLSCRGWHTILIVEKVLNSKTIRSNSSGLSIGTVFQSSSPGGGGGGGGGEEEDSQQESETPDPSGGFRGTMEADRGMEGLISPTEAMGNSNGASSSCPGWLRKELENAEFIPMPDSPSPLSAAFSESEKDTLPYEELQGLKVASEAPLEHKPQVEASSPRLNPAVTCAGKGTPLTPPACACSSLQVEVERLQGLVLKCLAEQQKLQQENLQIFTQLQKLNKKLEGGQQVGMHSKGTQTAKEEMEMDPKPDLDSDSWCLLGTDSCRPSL
# [11] = target: T4, Serine/threonine-protein kinase Nek9 (Homo sapiens); conditions: at 1 µM
# [12] = target: Serine/threonine-protein kinase PLK1 (Homo sapiens) (UniProt P53350); conditions: at 0.1 µM
# Serine/threonine-protein kinase PLK1 (Homo sapiens), sequence (P53350 whole entry): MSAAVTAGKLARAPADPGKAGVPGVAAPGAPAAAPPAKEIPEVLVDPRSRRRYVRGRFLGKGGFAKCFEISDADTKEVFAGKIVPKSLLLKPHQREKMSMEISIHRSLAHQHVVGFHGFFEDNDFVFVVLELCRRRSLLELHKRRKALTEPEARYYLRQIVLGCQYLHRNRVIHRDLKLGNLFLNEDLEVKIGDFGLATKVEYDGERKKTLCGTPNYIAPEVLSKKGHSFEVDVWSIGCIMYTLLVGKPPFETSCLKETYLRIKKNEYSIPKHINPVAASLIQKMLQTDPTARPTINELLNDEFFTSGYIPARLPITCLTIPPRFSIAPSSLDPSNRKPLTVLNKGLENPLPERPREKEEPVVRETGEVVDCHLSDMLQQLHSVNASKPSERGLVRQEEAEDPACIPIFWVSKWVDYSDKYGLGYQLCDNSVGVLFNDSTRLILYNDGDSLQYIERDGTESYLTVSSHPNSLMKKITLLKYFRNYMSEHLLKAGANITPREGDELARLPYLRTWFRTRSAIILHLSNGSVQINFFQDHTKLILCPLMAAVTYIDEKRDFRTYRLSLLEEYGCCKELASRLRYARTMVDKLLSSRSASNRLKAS
# [13] = target: Serine/threonine-protein kinase PLK1 (Homo sapiens) (UniProt P53350); conditions: at 1 µM
# [14] = target: T5, Dual specificity protein kinase TTK (Homo sapiens) (UniProt P33981); conditions: at 0.1 µM
# T5 sequence (whole entry): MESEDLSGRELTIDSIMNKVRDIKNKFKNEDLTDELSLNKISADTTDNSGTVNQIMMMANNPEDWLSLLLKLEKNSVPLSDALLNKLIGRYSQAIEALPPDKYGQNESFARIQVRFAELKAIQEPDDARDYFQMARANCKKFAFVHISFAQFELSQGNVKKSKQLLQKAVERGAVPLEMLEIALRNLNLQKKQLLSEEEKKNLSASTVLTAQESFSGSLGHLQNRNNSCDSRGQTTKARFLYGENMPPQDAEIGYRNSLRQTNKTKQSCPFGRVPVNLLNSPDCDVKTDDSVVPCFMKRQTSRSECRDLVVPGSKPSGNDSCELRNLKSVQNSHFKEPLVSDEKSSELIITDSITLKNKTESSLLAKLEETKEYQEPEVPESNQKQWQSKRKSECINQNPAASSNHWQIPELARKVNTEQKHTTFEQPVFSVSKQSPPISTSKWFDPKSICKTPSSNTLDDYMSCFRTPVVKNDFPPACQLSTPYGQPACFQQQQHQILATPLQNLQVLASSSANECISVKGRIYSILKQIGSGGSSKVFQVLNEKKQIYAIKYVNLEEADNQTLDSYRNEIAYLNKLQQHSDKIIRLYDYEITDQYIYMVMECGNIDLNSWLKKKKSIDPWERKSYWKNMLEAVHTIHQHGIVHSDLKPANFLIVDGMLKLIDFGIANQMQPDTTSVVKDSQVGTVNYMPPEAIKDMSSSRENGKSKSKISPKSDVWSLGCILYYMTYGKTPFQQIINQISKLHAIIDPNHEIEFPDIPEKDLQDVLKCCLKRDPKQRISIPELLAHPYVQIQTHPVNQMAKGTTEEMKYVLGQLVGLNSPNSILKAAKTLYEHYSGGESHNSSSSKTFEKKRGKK
# [15] = system: T6, Receptor-type tyrosine-protein kinase FLT3 (Homo sapiens), P36888 [D835Y]; conditions: at 1 µM
# T6 sequence (whole entry): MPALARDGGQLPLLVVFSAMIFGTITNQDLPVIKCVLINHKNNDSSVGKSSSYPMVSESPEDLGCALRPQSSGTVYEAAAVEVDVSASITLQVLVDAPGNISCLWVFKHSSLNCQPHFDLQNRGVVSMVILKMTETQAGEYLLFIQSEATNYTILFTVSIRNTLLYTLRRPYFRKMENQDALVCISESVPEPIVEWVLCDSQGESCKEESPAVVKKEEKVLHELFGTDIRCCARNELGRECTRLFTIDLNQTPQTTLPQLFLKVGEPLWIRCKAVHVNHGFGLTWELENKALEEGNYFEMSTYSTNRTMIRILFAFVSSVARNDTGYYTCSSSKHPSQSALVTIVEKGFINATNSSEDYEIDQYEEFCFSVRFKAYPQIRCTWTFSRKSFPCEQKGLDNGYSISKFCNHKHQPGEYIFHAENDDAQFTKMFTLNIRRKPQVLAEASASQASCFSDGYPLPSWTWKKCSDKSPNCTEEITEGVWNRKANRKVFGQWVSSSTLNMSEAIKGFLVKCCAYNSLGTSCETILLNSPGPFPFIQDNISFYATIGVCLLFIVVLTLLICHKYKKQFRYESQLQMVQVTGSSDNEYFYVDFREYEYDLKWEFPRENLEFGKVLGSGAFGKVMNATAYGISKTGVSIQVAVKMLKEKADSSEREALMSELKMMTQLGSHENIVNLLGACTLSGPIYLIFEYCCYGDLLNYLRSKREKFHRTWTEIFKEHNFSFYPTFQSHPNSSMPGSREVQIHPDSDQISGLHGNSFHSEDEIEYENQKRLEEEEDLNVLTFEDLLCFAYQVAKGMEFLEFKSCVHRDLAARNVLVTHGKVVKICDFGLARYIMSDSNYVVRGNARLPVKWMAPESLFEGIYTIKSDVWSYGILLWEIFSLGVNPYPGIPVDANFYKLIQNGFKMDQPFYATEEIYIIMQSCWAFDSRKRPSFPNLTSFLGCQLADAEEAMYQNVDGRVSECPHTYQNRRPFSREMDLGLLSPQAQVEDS
# [16] = target: Vascular endothelial growth factor receptor 3 (Homo sapiens) (UniProt P35916); conditions: at 0.1 µM
# Vascular endothelial growth factor receptor 3 (Homo sapiens), sequence (P35916 whole entry): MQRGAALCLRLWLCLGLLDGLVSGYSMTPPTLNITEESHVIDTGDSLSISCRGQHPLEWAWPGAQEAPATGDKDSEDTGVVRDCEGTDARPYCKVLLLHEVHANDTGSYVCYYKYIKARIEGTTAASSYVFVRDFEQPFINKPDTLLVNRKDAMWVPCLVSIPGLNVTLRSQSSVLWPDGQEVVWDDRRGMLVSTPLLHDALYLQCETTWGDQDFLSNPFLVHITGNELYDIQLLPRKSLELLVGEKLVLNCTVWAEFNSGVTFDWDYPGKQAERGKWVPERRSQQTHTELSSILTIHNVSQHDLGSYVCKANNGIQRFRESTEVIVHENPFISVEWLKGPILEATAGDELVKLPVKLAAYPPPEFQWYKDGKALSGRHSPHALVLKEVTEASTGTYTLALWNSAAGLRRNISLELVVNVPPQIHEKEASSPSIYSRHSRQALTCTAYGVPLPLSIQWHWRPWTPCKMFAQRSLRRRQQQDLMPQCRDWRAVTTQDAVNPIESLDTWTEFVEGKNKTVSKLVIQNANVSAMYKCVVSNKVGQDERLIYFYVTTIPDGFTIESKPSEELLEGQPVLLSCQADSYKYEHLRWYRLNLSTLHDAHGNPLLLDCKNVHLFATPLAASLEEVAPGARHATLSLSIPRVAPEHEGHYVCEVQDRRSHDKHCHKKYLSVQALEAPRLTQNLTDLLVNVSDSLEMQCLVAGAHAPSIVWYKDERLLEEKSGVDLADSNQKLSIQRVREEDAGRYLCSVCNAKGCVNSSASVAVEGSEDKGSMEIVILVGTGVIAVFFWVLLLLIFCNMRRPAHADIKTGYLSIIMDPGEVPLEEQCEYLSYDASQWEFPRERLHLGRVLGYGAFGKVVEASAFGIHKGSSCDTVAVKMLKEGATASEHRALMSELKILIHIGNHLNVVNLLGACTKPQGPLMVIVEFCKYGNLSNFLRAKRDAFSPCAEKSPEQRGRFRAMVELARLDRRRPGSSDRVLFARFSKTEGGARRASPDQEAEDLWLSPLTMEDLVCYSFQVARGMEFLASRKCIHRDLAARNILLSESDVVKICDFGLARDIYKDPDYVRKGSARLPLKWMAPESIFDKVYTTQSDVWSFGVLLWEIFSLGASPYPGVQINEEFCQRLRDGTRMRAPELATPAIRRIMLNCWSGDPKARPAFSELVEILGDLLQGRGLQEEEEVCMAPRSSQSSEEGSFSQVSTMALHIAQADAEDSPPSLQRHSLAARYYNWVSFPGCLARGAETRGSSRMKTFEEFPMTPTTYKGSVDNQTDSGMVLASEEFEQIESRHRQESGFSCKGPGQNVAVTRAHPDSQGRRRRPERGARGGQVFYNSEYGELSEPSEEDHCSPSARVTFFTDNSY
# [17] = target: Vascular endothelial growth factor receptor 3 (Homo sapiens) (UniProt P35916); conditions: at 1 µM
# [18] = target: Macrophage colony-stimulating factor 1 receptor (Homo sapiens) (UniProt P07333); conditions: at 0.1 µM
# Macrophage colony-stimulating factor 1 receptor (Homo sapiens), sequence (P07333 whole entry): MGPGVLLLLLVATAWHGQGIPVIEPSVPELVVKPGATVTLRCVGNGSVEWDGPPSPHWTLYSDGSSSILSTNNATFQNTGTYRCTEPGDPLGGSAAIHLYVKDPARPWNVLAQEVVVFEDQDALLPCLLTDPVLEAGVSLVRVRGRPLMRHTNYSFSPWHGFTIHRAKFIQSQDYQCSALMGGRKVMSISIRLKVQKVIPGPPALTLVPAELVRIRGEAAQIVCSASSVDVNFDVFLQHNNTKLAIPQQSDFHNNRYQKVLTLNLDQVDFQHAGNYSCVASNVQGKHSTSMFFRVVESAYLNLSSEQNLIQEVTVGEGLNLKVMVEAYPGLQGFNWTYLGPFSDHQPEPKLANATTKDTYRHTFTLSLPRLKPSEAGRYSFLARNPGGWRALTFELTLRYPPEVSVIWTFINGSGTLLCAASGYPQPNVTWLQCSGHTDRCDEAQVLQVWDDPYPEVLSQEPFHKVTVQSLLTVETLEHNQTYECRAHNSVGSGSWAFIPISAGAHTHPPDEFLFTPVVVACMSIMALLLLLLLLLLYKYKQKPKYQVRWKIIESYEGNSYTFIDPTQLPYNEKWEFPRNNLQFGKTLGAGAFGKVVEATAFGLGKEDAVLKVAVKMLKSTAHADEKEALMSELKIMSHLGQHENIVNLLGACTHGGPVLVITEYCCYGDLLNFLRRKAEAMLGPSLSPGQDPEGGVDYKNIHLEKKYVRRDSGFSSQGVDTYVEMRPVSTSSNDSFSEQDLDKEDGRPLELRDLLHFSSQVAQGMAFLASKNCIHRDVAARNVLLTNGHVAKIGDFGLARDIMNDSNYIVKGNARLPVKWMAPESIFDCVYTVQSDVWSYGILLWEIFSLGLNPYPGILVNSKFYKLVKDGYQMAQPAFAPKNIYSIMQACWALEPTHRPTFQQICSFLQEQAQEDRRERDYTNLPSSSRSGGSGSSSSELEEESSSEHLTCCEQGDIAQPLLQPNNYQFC
# [19] = target: Macrophage colony-stimulating factor 1 receptor (Homo sapiens) (UniProt P07333); conditions: at 1 µM
# [20] = target: Tyrosine-protein kinase Fyn (Homo sapiens) (UniProt P06241); conditions: at 0.1 µM
# Tyrosine-protein kinase Fyn (Homo sapiens), sequence (P06241 2-537 limits assumed): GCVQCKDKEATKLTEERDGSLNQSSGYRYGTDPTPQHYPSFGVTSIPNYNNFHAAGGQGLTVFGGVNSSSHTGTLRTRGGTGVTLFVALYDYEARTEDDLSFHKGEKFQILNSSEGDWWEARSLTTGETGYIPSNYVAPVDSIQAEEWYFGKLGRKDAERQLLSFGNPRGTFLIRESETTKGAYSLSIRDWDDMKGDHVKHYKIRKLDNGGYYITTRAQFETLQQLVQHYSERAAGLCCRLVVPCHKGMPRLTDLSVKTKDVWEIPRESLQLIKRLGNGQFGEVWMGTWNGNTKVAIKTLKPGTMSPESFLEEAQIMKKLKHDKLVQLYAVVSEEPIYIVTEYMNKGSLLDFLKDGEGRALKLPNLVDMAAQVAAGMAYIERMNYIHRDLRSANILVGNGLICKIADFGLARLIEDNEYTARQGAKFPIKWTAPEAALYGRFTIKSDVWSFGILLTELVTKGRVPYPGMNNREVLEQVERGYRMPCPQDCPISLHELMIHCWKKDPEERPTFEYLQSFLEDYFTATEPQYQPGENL
structure (smiles),measurement,setting,value
N#Cc1cccc(Nc2ncc(-c3ccccc3)o2)c1,inhibition,[1],6.35%
same,inhibition,[2],1.6%
same,inhibition,[3],2.44%
same,inhibition,[4],2.51%
same,inhibition,[5],0.06%
same,inhibition,[6],1.87%
same,inhibition,[7],5.4%
same,inhibition,[8],2.82%
same,inhibition,[9],1.01%
same,inhibition,[10],8.32%
same,inhibition,[11],4.83%
same,inhibition,[12],2.12%
same,inhibition,[13],1.8%
same,inhibition,[14],6.6%
same,inhibition,[15],9.89%
same,inhibition,[16],-0.11%
same,inhibition,[17],3.1%
same,inhibition,[18],3.05%
same,inhibition,[19],14.6%
same,inhibition,[20],1.43%
